# From the supplement of paper PMC6555819
# How the values were obtained:
# Experiment in all cases: PBM binding z-score (relative to random genomic background probes); higher = stronger binding; sequences stand for … in GC…GCGATTGACAGCGTAGAATGAAGG
# [1] = system: FXR:RXRa (NR concentration 270 nM, RXRa partner concentration 90 nM)
# Outline: (§1)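 For binding z-scores, the reference was random background probes on custom Agilent 4×180K protein-binding microarrays. These arrays were incubated 1 h with ligand-free nuclear receptor dimers in PBS pH 7.4, 2% milk, 0.02% Triton X-100, 1 mM DTT, 0.2 mg/mL BSA and 0.4 mg/ml salmon testes DNA. Fluorescence was scanned after antibody detection of each partner (one per run) and regression-normalized.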
# [2] = system: LXRa:RXRa (NR concentration 270 nM, RXRa partner concentration 90 nM)
# Outline: as §1
# [3] = system: LXRa homodimer (NR concentration 270 nM)
# Outline: as §1
# [4] = system: LXRb:RXRa (NR concentration 270 nM, RXRa partner concentration 90 nM)
# Outline: as §1
# [5] = system: LXRb homodimer (NR concentration 270 nM)
# Outline: as §1
# [6] = system: PPARa:RXRa (NR concentration 270 nM, RXRa partner concentration 90 nM)
# Outline: as §1
# [7] = system: PPARg:RXRa (NR concentration 180 nM, RXRa partner concentration 90 nM)
# Outline: as §1
# [8] = system: PPARg:RXRa 270nM:90nM, anti-RXR (NR concentration 270 nM, RXRa partner concentration 90 nM)
# Outline: as §1
# [9] = system: PPARg:RXRa 30nM:10nM, anti-RXR (NR concentration 30 nM, RXRa partner concentration 10 nM)
# Outline: as §1
# [10] = system: PPARg:RXRa 90nM:30nM, anti-RXR (NR concentration 90 nM, RXRa partner concentration 30 nM)
# Outline: as §1
Sequence,PBM binding z-score [1],PBM binding z-score [2],PBM binding z-score [3],PBM binding z-score [4],PBM binding z-score [5],PBM binding z-score [6],PBM binding z-score [7],PBM binding z-score [8],PBM binding z-score [9],PBM binding z-score [10]
CGAACTAGGTCAAAAGACAGTGAAAGGCGACGTA,3.09,2.03,-0.16,1.47,-0.191,4.46,8.06,7.08,5.52,7.26
ATCGAAAGGTCGAAGGTGAGTACACCCACCCGAA,4.49,3.49,0.413,2.92,0.705,4.68,–,4.86,2.04,3.87
TGAATGAGGTGAAAGATCAGGGAACGTGGCGTCG,1.19,1.1,-0.421,0.428,0.209,4.52,–,6.92,6.44,7.54
CGAACTAGGTGAAAGGACAGTGAAAGGCGACGTA,-0.276,-0.418,-0.4,-0.115,-0.863,4.46,8.84,7.7,6.77,8.31
CGAACTAGGTCCTTGACAGGACAGTGAATAGTAA,-0.28,-0.522,0.156,-0.566,-0.907,0.107,–,0.252,-0.201,-0.145
CGTCAAAGTTCAAGCTAACGTAACAGAAAGCAGC,7.1,6.1,3.7,3.81,1.32,4.93,4.58,5.18,2.29,4.32
CGTCGAAGGTCAATGCTAGGTCAGTGAAAGCATT,6.95,5.54,2.6,4.32,0.906,5.41,–,4.82,1.4,3.63
CACACTAGGTCAAGAGGTCAAAGTCCGCTTCCCG,7.5,6.61,7.43,5.8,2.67,6.33,9.41,7.85,7.67,8.14
CGAACTAGGTAACCAGGACAGTGAAGAGGTTGGA,-0.0198,-0.368,-0.222,-0.525,-0.784,1.66,2.32,2,0.303,0.958
CCTAGTGGGCCAAAGGTCATTGATTCCAATGCTC,5.47,5.18,3.76,5.23,0.768,6.76,–,10.7,13.5,12.9
ATCTAAAGGTCGAAGGTGAGTATACCCACCCGAA,4.51,4.47,0.846,3.2,1.12,4.71,5.11,5.19,2.76,4.36
CCTACTGGGCGAAGGTCATTGATCAGTCAAAGCA,2.76,2.99,0.677,2.83,-0.515,3.86,3.62,4.54,2.12,4.26
CCTACTGGGCCAAAACGGTCATTGATGCCGATAA,-0.421,-0.427,0.0364,-0.333,-0.867,0.309,–,0.904,-0.186,0.162
CCTTACGGTTCACTGACAGGTTATAGCATTTGGA,1.66,2.43,1.04,1.89,0.471,2.33,–,1.08,0.683,0.771
TCTGCTAGGTCAGTTGGGCAGCTAACGAGCTGCC,0.934,0.385,-0.629,0.223,0.28,1.12,0.0296,1.52,0.946,1.17
CTAACTAGGTCACGAAAGGTCAAAGTCGAATGAC,7.37,8.22,7.7,7.44,2.3,6.57,–,8.24,7.33,8.68
GGAACGGGGGCAAGTTGATAGCAGAGTTTGATGG,3.27,2.87,0.913,4.45,7.1,4.02,3.2,4.52,2.09,3.58
CGAACTAGGTCACCAGGACAGTGCAGAGGTTGGA,4.04,2.7,0.199,1.76,-0.667,5.21,8.59,6.83,4.82,6.44
CCTAGTTGGTCAGGAGGTCCCACACCGGATATGA,0.0406,-0.213,0.429,-0.248,0.251,-0.0736,–,0.194,-0.0977,-0.144
ACTAGAAGGCCAAGGGTCACTCAAGATTAGTCCG,3.27,3.28,0.426,3.25,-0.267,4.51,–,7.08,5.69,7.96
CCTCCAAGGTCATAGGAGGTCAGTGAAGACAGAT,7.3,7.45,4.84,6.24,0.899,5.85,–,5.88,2.47,4.29
TCATATAGGTAATCAGGTGAAAGTCCGTAAGTTA,1.07,0.945,0.314,0.96,0.374,2.68,–,4.24,4.28,4.2
GATACAGGGTCAAGGCCAGAATACGCGTATTGAT,6.98,4.25,0.231,4.25,0.223,5.84,–,5.74,2.61,4.58
TCATATAGGTTAAGGTGAAAGTCGAACGATATGA,2.27,1.59,0.00535,1.55,0.204,3.44,–,4.61,4.32,4.87
CCTTACGGGTCACGGTTATAGCACGGGTGGTACG,5.96,4.01,0.000447,3.23,-0.179,5.56,–,5.89,2.69,4.69
AGTCAAAGTTCAGGACGAGGTAAAGTAAAGCACG,4.27,3.89,1.34,1.9,0.465,3.54,–,4.89,1.9,4.21

Sequence,PBM binding z-score [1],PBM binding z-score [2],PBM binding z-score [3],PBM binding z-score [4],PBM binding z-score [5],PBM binding z-score [6],PBM binding z-score [7],PBM binding z-score [8],PBM binding z-score [9],PBM binding z-score [10]
TATACTGGGTCAAAGGCCAGAGTACGAATGTCGA,4.05,3.73,1.34,2.81,1.32,5.52,–,8.98,8.63,10.2
TCATATAGGTTAAAGGTGAAAGTCGGTGTGGTAA,4.54,4.09,0.882,3.59,0.683,6.28,–,9.55,10.5,11.5
AGTCAAAGTTCAGGACGAGATAACGTAAAGCACG,3.4,3.72,1.12,1.81,0.41,3.28,–,4.8,2.31,3.71
CGTCCAAGGTCAATGCTAGCTCAGTGAAAGCATT,6.48,4.48,0.31,3.45,0.696,4.83,–,4,0.365,2.62
TAGCCTAGGTGATTGGGCCAGTATAGTACGCATC,-0.581,-0.692,-0.293,-0.59,-0.51,-0.146,–,-0.141,-0.21,-0.578
AAAATGAGGTTAAGATCAGGGAAACAGAATACAT,2.83,2.62,0.171,2.1,0.347,4.04,–,2.67,1.16,2.41
CCTTACGGGTCTAGGTTATAGCACGGGTGGTACG,-0.122,-0.0116,0.0619,-0.517,-0.281,0.0671,–,-0.00243,-0.428,-0.39
CCTTACGGGTCAGGAGGTTATAGCACGACGAGCG,4.11,3,0.272,2.52,-0.12,4.49,–,4.07,1.19,2.57
TCATATAGGTGAAAGGTGAAAGTCGGTGTGGTAA,2.9,2.52,0.284,2.76,0.0843,6.44,–,9.98,10.2,12.3
GGAACTAGGGCAAAGTTGATAGCATCTGTCGACG,-0.124,-0.2,-0.596,0.16,-0.519,5.37,–,8.84,8.63,9.67
CCTACTGGGCCAAAAAGGCCATTGATGCCGATAA,-0.133,-0.247,-0.15,-0.244,-1.1,0.629,–,0.7,-0.443,0.151
CAAACTAGGTCACGAGGTCAAAGTCCGCTTCCCG,7.24,6,5.08,5.41,1.09,6.85,–,8.27,7.29,8.74
CCTGCTAGGACAATGGTCAGCTAAAGCAGCTCGC,-0.67,-0.803,-0.499,-0.869,-1.1,-0.776,–,1.2,-0.505,0.711
GCTATTAGGTGAAAGGGCAACCGAATGATTCTCG,0.916,1.33,-0.0501,1.25,-0.402,5.57,–,8.6,8.54,9.84
ACTAGTAGGCCAAGGGTCACTCAAGATTAGTCCG,2.69,2.91,0.417,2.98,0.0422,5.64,–,9.26,10.9,10.4
CATACAGGGTCATCTAGGCCAGAGTAGGGACGGC,6.67,4.77,0.311,3.7,0.71,5.58,–,5.22,2.16,4.02
CAAAGTAGGTCACCGGAAGGTCAAAGTCCGCATG,6.09,6.41,5.29,5.63,1.43,6.43,–,8.21,6.7,8.45
AGTCAAAGGTCACTAGGTAACGTAAGATTCAGCT,7.63,6.45,2.46,5.48,2.78,6.42,–,8.5,6.26,8.47
AGAATGGGGTTAAGATCAGGGAAACAGAATACAT,4.23,3.54,0.59,4.19,2.1,5.62,–,4.5,2.12,3.37
TTACCAAGGTAAAAGGTCGTTGATGCACGCCTTG,2.52,2.49,0.274,2.25,0.0385,4.46,–,6.8,5.65,6.87
ATCGAACGGTCGAGGTGAGTATAGAGAAAGGGAA,-0.0198,-0.0653,-0.353,-0.34,-0.587,0.105,–,-0.114,-0.342,-0.333
CGTCCAAGGTCAAAGGTCACTGAAGAGATGACGG,8.77,7.26,4.53,7.05,2.19,7.23,–,9.43,11,11.1
CGGACTGGGGCAAAGGTTACCATACTCAGTACGA,1.68,1.67,-0.108,2.34,-0.125,6.02,–,9.26,9.67,11.7
CAAACTAGGTCAAGAGGTCAAAGGCCGCTTCCCG,7.41,6.17,5.69,5.21,1.49,6.45,–,8.47,7.55,9.13
ATCGAAAGGTCGTGACGTGAGTATACAGAAAGGC,5.34,3.84,-0.0538,3.03,0.128,4.8,–,3.82,1.41,2.77
TGGCCTAGGTCATGGGCCAGTATACCACGCGAAC,4.4,2.91,-0.382,1.57,-1.26,3.93,–,3.6,0.481,2.22
